# Experimental data from PubChem BioAssay (NCATS).
# Results filed as inconclusive are left out. A call without a number means that no potency is given here. Calls of active or inactive are those of the source. Unless noted, calls follow the shape of the dose curve; as a rule, active = well fitted curve in the direction sought with a large enough effect; inconclusive = small, poorly fitted or top-dose-only effect, or another doubt; inactive = no such curve, though single readings can be large; an effect the other way counts as inactive or inconclusive.
# What was measured:
# [1] = system: Zika virus NS2B-NS3 protease (linked construct); assay: Primary screen NINDS Rhodamine qHTS for Zika virus inhibitors (AID 1347160); also: nearly all actives have a fitted effect of over 55% in size; also: potency is read from the fitted curve at half-maximal effect
# Outline: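 Percent inhibition, normalized to uninhibited and enzyme-free controls, is fitted to a 4-parameter Hill equation. Fluorescence change comes from a 15-min cleavage of 1.5 microM bis-peptide Rhodamine110 substrate by 25 nM linked NS2B-NS3 at room temperature.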
# [2] = OV-SAHO Cancer Cell Toxicity qHTS against the NCATS CANVASS Library (AID 1347348); also: nearly all actives have a fitted effect of over 55% in size; also: potency is read from the fitted curve at half-maximal effect
# Outline: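 Per well, 1000 cells; exposure 72 h with compound at 11 final concentrations; readout CellTiter-Glo luminescence.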
# [3] = COV-362 Cancer Cell Toxicity qHTS against the NCATS CANVASS Library (AID 1347352); also: potency is read from the fitted curve at half-maximal effect
# Outline: (§1)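 qHTS cytotoxicity: compounds tested in 11 concentrations on 1000 seeded cells per well over 72 h; bortezomib served as control; signal from CellTiter-Glo luminescence.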
# [4] = HEK-293 Cancer Cell Toxicity qHTS against the NCATS CANVASS Library (AID 1347355); also: nearly all actives have a fitted effect of over 65% in size; also: potency is read from the fitted curve at half-maximal effect
# Outline: as §1
# [5] = KB-8-5-11 Cancer Cell Toxicity qHTS against the NCATS CANVASS Library (AID 1347364); also: nearly all actives have a fitted effect of over 75% in size; also: potency is read from the fitted curve at half-maximal effect
# Outline: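 Natural products were titrated in 11 points onto KB-8-5-11 cells, 500 per well, and cytotoxicity was scored from CellTiter-Glo luminescence after 72 hr culture.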
# [6] = qHTS for Activators of p53 Stress Response Pathway screened against the NCATS CANVASS Library (AID 1347388)
# Outline: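 Beta-lactamase reporter driven by p53 response elements in HCT-116 cells, read as the 460 nm/530 nm emission ratio after CCF4 loading, following 16 h of exposure to an 11-point series. Cell viability was measured in the same wells by CellTiter-Glo luminescence.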
# [7] = Redox Reaction Profiling qHTS: Assay Interference Panel against the NCATS CANVASS Library (AID 1347401); also: potency is read from the fitted curve at half-maximal effect
# Outline: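 Cell-free redox surrogate: 5 uM resazurin + 200 uM DTT, 50 mM HEPES pH 7.3/50 mM NaCl; cpds pinned, 11-pt qHTS; Ex525/Em598 read t0 and t=15 min, dark.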
# [8] = Secretion counterscreen for inhibitors of the SERCaMP assay screened against the NCATS CANVASS Library (AID 1347390);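 also: light from luciferase secreted into medium read as a measure of general secretion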; also: potency is read from the fitted curve at half-maximal effect
# Outline: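 SH-SY5Y cells expressing constitutively secreted GLuc, 1000 cells/well, attached 4 h at 37C, then exposed to compounds (0.001 - 77 uM, 11-pnt series) for 20 h. Coelenterazine added; luminescence read to flag secretory-pathway interferers.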
# [9] = qHTS for H2AX Agonists against the NCATS CANVASS Library (AID 1347378); also: potency is read from the fitted curve at half-maximal effect
# Outline: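 CHO-K1 cells were plated overnight at 37C, then exposed to compounds (concentration series, 0.76% DMSO final) for 3 hr at 37C. Lysates received Eu-cryptate anti-pH2AX (S139) and d2 anti-H2AX antibodies; after 24 hr at room temperature, TR-FRET 665/620 nm ratio was read.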
# [10] = system: Zika virus NS2B-NS3 protease (linked); assay: 384 well plate NINDS AMC confirmatory qHTS for Zika virus inhibitors (AID 1347163); also: potency is read from the fitted curve at half-maximal effect; nearly all actives have a fitted effect of over 50% in size
# Outline: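 Linked protease 5/30/60 nM final; cpds up to 1 mM final, ~15 min preinc. Substrate Ac-VKTGKR-AMC 30 microM final. RT, dark, 25 min; FI ex 355/em 460; normalized to no-enzyme/no-inhibitor ctrls.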
# [11] = system: Zika virus NS2B-NS3 protease (linked construct); assay: 384 well plate NINDS Rhodamine confirmatory qHTS for Zika virus inhibitors (AID 1347164);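 also: fluorescence from protease cleavage of Ac-LKRR-rhodamine 110 substrate; nearly all actives have a fitted effect of over 65% in size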; also: potency is read from the fitted curve at half-maximal effect; as to activity change, negative = inhibition: top concentration of the series differs between compounds
# Outline: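 Linked protease at a final 5 nM, 30 nM or 60 nM was preincubated ~15 min with compounds, then given 10 microM Ac-LKRR-Rhodamine 110. Fluorescence (ex 485/em 538 nm) after 25 min in the dark at room temperature.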
# [12] = Confirmatory screen NINDS Rhodamine qHTS for Zika virus inhibitors (AID 1347161); also: nearly all actives have a fitted effect of over 60% in size; also: potency is read from the fitted curve at half-maximal effect;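 as to activity change, negative = inhibition: purified Zika NS2B-NS3 protease with linked NS2B cofactor domain and Rhodamine110 peptide substrate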
# Outline: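 Enzyme (25 nM, linked NS2B-NS3) was preincubated 15 min with compound in 10 mM Tris-HCl pH 8.0, 0.01% Tween 20. Rhodamine110 substrate (1.5 microM) was then added and fluorescence read at start and after 15 min.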
# [13] = molecular target: Cytochrome P450 3A4 (Homo sapiens) (UniProt P08684); assay: qHTS Assay for Activators of Cytochrome P450 3A4 (AID 885); also: nearly all actives have a fitted effect of over 65% in size
# Outline: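 Quantitative HTS format: compounds preincubated with 20nM human CYP3A4 and Luciferin-PPXE substrate at KM, reaction started by NADPH regeneration, stopped after 60 min, luciferase luminescence read 20 min later.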
# [14] = Confirmation and Secondary Assay for Modulators of Hemoglobin Beta Chain Splicing at IVS2 654 locus (AID 910);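 also: HeLa cells stably carrying EGFP split by mutant beta-globin IVS2-654 intron; per-well total GFP intensity by laser scanning cytometry after 2-day treatment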
# Outline: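 Readout: per-well total peak green fluorescence (488 nm ex, 500–520 nm em) from objects 5–250 µm, reflecting correct splicing of an EGFP-654 reporter. Compounds were applied for 2 days at 37 °C to overnight-plated HeLa EGFP-654 cells; controls were DMSO and 500 nM IVS2-654 PNA.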
# [15] = Confirmation and Secondary Assay for Modulators of Hemoglobin Beta Chain Splicing at IVS2 705 locus (AID 930);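 also: HeLa cells stably expressing the EGFP-705 splicing reporter; GFP fluorescence per well restored by corrected splicing of the IVS2-705 intron in EGFP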
# Outline: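 Stable HeLa line with EGFP disrupted by mutant beta-globin intron 2 (705). Overnight attachment, then 2 days of compound at 37C, 5% CO2. Signal: peak GFP intensity summed over objects 5-250 µm.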
# [16] = qHTS drug screen for cell cycle checkpoint inhibitors in PARPi-resistant BRCA-mutant ovarian cancer cell lines. (AID 1963452; calls by dose curve); conditions: PEO1/OlaR viability, CellTiter-Glo luminescence, 96 h, stronger effect = lower value
# Outline: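 PEO1, PEO4 and PEO1/OlaR ovarian cancer cells, 600 per well, exposed 96 h at 37C to a dilution series. Viability read by CellTiter-Glo luminescence, normalized to DMSO and empty wells; activity summarized as Z-AUC.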
# [17] = qHTS assay to identify inhibitors of the type 1 interferon - major histocompatibility complex class I in skeletal muscle: Counter screen cell viability and HiBit confirmation (AID 1347412); conditions: iHSKM muscle cells + IFN-b, HiBiT or CellTiter-Glo, 24 h, at 45.9 µM (top of the series); also: nearly all actives have a fitted effect of over 60% in size
# Outline: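 HLA-B*08:01–HiBiT knock-in immortalized human myoblasts (C25cl48) stimulated with 4.0 ng/ml human IFN-beta and dosed with compound in a 12-point 1:3 titration (top final 46 uM). After 24 hrs at 37 C, HiBiT lytic luminescence or CellTiter Glo ATP read out.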
# [18] = qHTS Assay for Lipid Storage Modulators (AID 1519; calls by dose curve); conditions: Drosophila S3 cells, BODIPY lipid droplet/cell ratio, laser cytometry, cells loaded with oleic acid
# Outline: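 Cells seeded at 5,000 per well were treated with compounds over a concentration series and loaded with oleic acid (400 uM, as added). Lipid droplet fluorescence (488 nm excitation, 500-530 nm channel) was read by laser-scanning cytometry and normalized to 20 uM Triacsin C.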
# Cytochrome P450 3A4 (Homo sapiens), sequence (P08684 whole entry, looked up): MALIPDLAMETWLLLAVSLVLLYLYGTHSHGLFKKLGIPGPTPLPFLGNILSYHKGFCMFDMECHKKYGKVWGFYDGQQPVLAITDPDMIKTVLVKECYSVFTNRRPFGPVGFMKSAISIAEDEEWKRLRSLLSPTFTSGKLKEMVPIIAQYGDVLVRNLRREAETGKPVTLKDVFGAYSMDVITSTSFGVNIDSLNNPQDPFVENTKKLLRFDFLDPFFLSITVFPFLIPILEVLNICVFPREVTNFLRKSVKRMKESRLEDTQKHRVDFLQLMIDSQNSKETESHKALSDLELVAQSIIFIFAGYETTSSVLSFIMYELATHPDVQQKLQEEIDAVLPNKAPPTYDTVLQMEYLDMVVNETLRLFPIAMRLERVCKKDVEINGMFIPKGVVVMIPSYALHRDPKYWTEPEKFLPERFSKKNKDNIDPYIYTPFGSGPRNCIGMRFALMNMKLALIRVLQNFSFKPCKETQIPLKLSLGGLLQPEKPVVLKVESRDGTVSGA
smiles,measurement,setting,value
CCCc1c2c([nH]c(=O)c1C)C(=O)c1[nH]c(=O)c(C)c(CCC)c1C2=O,Potency,[1],34.9 µM (active)
same,Potency,[2],11.8 µM (active)
same,Potency,[3],7.47 µM (active)
same,Potency,[4],inactive
same,Potency,[5],inactive
same,Potency,[6],inactive
same,Potency,[7],857 nM (active)
CN1C(=O)C(=O)N2C(=C[C@]3(c4c[nH]c5ccccc45)c4ccccc4N[C@H]23)C1=O,Potency,[2],inactive
same,Potency,[3],inactive
same,Potency,[4],inactive
same,Potency,[5],inactive
same,Potency,[8],inactive
C/C(=C\[C@@H](C)CC/C=C/CC/C=C/C(=O)O)[C@@H](O)[C@H](C)C(=O)CCCC1CC(=O)NC(=O)C1,Potency,[2],inactive
same,Potency,[3],inactive
same,Potency,[4],inactive
same,Potency,[5],inactive
same,Potency,[9],inactive
O=C1OC(CCO)c2cccc(O)c21 (stereo unspecified),Potency,[2],inactive
same,Potency,[3],inactive
same,Potency,[4],inactive
same,Potency,[5],inactive
same,Potency,[6],inactive
same,Potency,[7],inactive
CN1CC[C@@]23c4ccccc4N[C@@H]1[C@@]21CCN(C)[C@@H]3Nc2ccccc21,Potency,[2],inactive
same,Potency,[3],inactive
same,Potency,[4],inactive
same,Potency,[9],inactive
same,Potency,[6],inactive
same,Potency,[8],inactive
same,Potency,[7],inactive
C/C(=C\[C@H](C)C(=O)/C=C/CC1CC(=O)NC(=O)C1)[C@@H]1OC(=O)/C=C/CC/C=C/C[C@@H](O)[C@@H]1C,Potency,[1],31.1 µM (active)
same,Potency,[4],3.72 µM (active)
C[C@@H]1CC[C@]2(C(=O)O)CC[C@]3(C)C(=C2[C@H]1C)CC[C@@H]1[C@@]2(C)CC[C@H](O)C(C)(C)[C@@H]2CC[C@]13C,Potency,[1],34.9 µM (active)
same,Potency,[2],11.8 µM (active)
same,Potency,[5],inactive
same,Potency,[9],34.4 µM (active)
same,Potency,[8],inactive
same,Potency,[7],inactive
COC(=O)c1cc2cc3c(c(O)c2c(=O)o1)OC1(CC3)CC2=C(O1)C(=O)c1c(O)c(OC)cc(OC)c1C2=O (stereo unspecified),Potency,[1],2.47 µM (active)
C[C@@]12C[C@@H](C[C@@H]3C(=O)O[C@@H](c4ccoc4)[C@H](OC(=O)c4ccccc4)[C@@H]31)OC2=O,Potency,[2],inactive
same,Potency,[3],inactive
same,Potency,[4],inactive
same,Potency,[9],inactive
same,Potency,[8],inactive
same,Potency,[7],inactive
CC1c2cccc(O)c2C(O)=C2C(=O)C3(O)C(O)=C(C(N)=O)C(=O)C(N(C)C)C3C(O)C21 (stereo unspecified),Potency,[10],282 µM (active)
same,Potency,[11],inactive
CCOC(=O)c1ccc(CN(Cc2ccc(Br)cc2)S(=O)(=O)c2cccc(C(F)(F)F)c2)cc1,Potency,[12],inactive
Cc1cc(C)c(O)c(C(=O)CC2CC(=O)NC(=O)C2)c1,Potency,[1],inactive
same,Potency,[5],7.43 µM (active)
same,Potency,[6],inactive
same,Potency,[8],6.09 µM (active)
same,Potency,[7],inactive
CC(C)=CCC/C(C)=C/Cc1cc([C@@H]2CC(=O)c3c(cc(O)c(CC=C(C)C)c3O)O2)ccc1O,Potency,[1],6.97 µM (active)
same,Potency,[5],inactive
CC1(C)CC[C@]2(CO)CC[C@]3(C)C(=CCC4[C@@]5(C)CC[C@H](O)C(C)(C)C5CC[C@]43C)C2C1 (stereo partly specified),Potency,[2],inactive
same,Potency,[3],inactive
same,Potency,[5],inactive
same,Potency,[9],inactive
same,Potency,[6],inactive
same,Potency,[7],inactive
C/C1=C/[C@@H](C)[C@H](O)[C@@H](O)/C=C/CC/C=C/C(=O)O[C@@H]1[C@H](C)C(=O)/C=C/CC1CC(=O)NC(=O)C1,Potency,[1],inactive
same,Potency,[6],inactive
C=C[C@](Cl)(CBr)CCC=C(C)C,Potency,[1],inactive
same,Potency,[3],inactive
same,Potency,[9],inactive
same,Potency,[6],inactive
same,Potency,[8],inactive
same,Potency,[7],inactive
C/C(=C\[C@H](C)C(=O)C[C@H](O)CC1CC(=O)NC(=O)C1)[C@@H]1OC(=O)CCCC/C=C/C[C@@H](O)[C@@H]1C,Potency,[1],inactive
same,Potency,[4],7.43 µM (active)
same,Potency,[5],inactive
same,Potency,[6],inactive
same,Potency,[8],12.2 µM (active)
CC(C)=CCc1c2c(c3occ(-c4ccc(O)c(O)c4)c(=O)c3c1O)C=CC(C)(C)O2,Potency,[13],inactive
same,outcome,[14],inactive
same,outcome,[15],inactive
same,Potency,[12],12.4 µM (active)
same,Potency,[10],7.08 µM (active)
same,Potency,[11],7.94 µM (active)
CC(C)=CC[C@H]1C[C@@]2(CC=C(C)C)C(=O)[C@](CC=C(C)C)(C(=O)C(C(=O)c3ccccc3)=C2O)C1(C)C,Potency,[1],4.4 µM (active)
same,Potency,[4],23.5 µM (active)
same,Potency,[5],20.9 µM (active)
same,Potency,[9],inactive
same,Potency,[6],inactive
same,Potency,[8],inactive
COc1cc(C(=O)O)ccc1NC(=O)[C@@H]1N[C@@H](CC(C)(C)C)[C@](C#N)(c2ccc(Cl)cc2F)[C@H]1c1cccc(Cl)c1F,Potency,[10],31.6 µM (active)
same,Potency,[11],5.62 µM (active)
same,Z-AUC,[16],2.81 (inactive)
same,Z-AUC,[16]; measured here: PEO1 parental Z-AUC,1.51
same,Z-AUC,[16]; measured here: PEO4 Z-AUC,1.24
same,"activity change, negative = inhibition",[17]; HiBiT,-14.1% (inactive)
same,"activity change, negative = inhibition",[17]; Viability,-6.71% (inactive)
C/C=C/C(=O)C1(O)CC2CC(C(=O)O)CC(C)C2C1C1=C2C(=O)NC(=O)C2=C(CCCCC)C(C)O1 (stereo unspecified),Potency,[1],49.3 µM (active)
same,Potency,[9],inactive
CC1COC2=C1C(=O)C(=O)c1c2ccc2c1CCCC2(C)C (stereo unspecified),outcome,[14],inactive
same,outcome,[15],inactive
same,"activity change, negative = inhibition",[18]; at 57.5 µM (top of the series),2.92% (inactive)
same,max response,[18]; measured here: cell count channel max response,-7.49%
same,max response,[18]; measured here: lipid channel max response,-5.49%
same,Potency,[11],79.4 µM (active)
